# Measured values taken from the supplement of paper PMC11172423.
# A number with no mark means an inactive call.
# Tests used:
# [1] = test system: Falciformispora senegalensis CBS197.79; test: growth relative to untreated control; higher = less inhibition, active = 20 or less
# Summary of the method: (§1)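 For each test, a hyphal fragment suspension of M. mycetomatis MM55 or F. senegalensis CBS197.79 was prepared in colourless RPMI 1640 with L-glutamine and MOPS at 68–72% transmission at 660 nm. Exposure to compound at 100 or 25 µM ran for 7 days at 37 °C in 96-well plates, followed by viability reading with MTS (2 h, 490 nm) or resazurin (600 nm). Growth corresponds to metabolic activity relative to the untreated growth control after correction of both with a blank of medium and dye.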
# [2] = test system: Madurella mycetomatis MM55; test: as above
# Summary of the method: as §1
SMILES,growth ([1]; 25 µM),growth ([1]; 100 µM),growth ([2]; 25 µM),growth ([2]; 100 µM)
C[C@H](CS)C(=O)N1CCC[C@H]1C(=O)O,109%,91.7%,77.5%,95.8%
Cn1nc(-c2cccc(CNC3CCc4ccc(O)cc43)c2)c2cnc(NC3CCCC3)nc21 (stereo unspecified),18% (active),21.3%,5.13% (active),10.2% (active)
Cn1nc(-c2cccc(C#N)c2)c2cc(-c3n[nH]c(C4CCCN4)n3)ccc21 (stereo unspecified),98.7%,94.2%,92.7%,74.9%
CN1CCN(c2ccc(C(=O)NCc3cnc(C#N)nc3NCC(C)(C)C)cc2)CC1,102%,18.9% (active),72.9%,3.97% (active)
Cc1cccc(C=NNc2cc(N3CCOCC3)nc(OCCc3ccccn3)n2)c1,82.1%,101%,45.9%,10.4% (active)
CCCN1CCC=C(c2cc(-c3ccc(C)cc3)no2)C1,103%,16.5% (active),92.6%,4.88% (active)
CCn1cnc2c(N3CCCC(c4ccncc4)C3)ncnc21 (stereo unspecified),99.7%,94.6%,84.4%,62.5%
CN(C)C[C]1[CH][CH][CH][C]1CNc1ccnc2cc(Cl)ccc12.[CH]1[CH][CH][CH][CH]1.[Fe],59.2%,58%,33.7%,39.8%
CC(C)C[C@H](NC(=O)[C@H](Cc1ccccc1)NC(=O)c1cnccn1)B(O)O,103%,93.7%,113%,85.1%
